The values that follow come from PubChem BioAssay (EPA / NIEHS).

The target of test [1] is Hepatocyte nuclear factor 3-beta (Homo sapiens) (UniProt Q9Y261). The test can be described thus: ATG_FoxA2_CIS: Attagene CIS-FACTORIAL HepG2 Assay for human Forkhead box A2 (FOXA2) (AID 2282942). Particulars: HepG2 cis-reporter transcription factor activity, 24 h; actives raise or lower the signal. The method, boiled down: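 Endogenous transcription factor activity was read in HepG2 cells carrying transiently transfected cis-promoter reporter units. After 24 h dosing, reporter mRNA was quantified by RT-PCR and capillary electrophoresis, and values fitted bidirectionally versus DMSO.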

Test [2] can be described thus: ATG_RORE_CIS: Attagene CIS-FACTORIAL HepG2 Assay for human RAR-related Orphan Receptor Element (RORE) (AID 2282959). Particulars: HepG2 Attagene cis-factorial RORE reporter, mRNA; actives raise or lower the signal. The method, boiled down: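 Cells were HepG2 carrying transfected cis-regulated reporter constructs, dosed for 24 hours. Total RNA was reverse-transcribed and reporter cDNA amplified, fluorescently labeled and sized by capillary electrophoresis. Activity was fitted bidirectionally relative to DMSO.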

The nature of test [3]: ATG_Sox_CIS: Attagene CIS-FACTORIAL HepG2 Assay for human SRY-box transcription factor (SOX) (AID 2282960). The note with it: HepG2 Attagene cis-factorial SOX reporter, mRNA; actives raise or lower the signal. The method, boiled down: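 Transient MRTU transfection of HepG2; 24 h compound incubation; TriZol RNA, oligo(dT) RT, PCR, 6-FAM primer extension, HpaI cut, CE. Bidirectional fit, DMSO = baseline.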

In test [4] the target is Transcription factor Sp1 (Homo sapiens) (UniProt P08047). Nature of the test: ATG_Sp1_CIS: Attagene CIS-FACTORIAL HepG2 Assay for human Specificity Protein 1 (Sp1) (AID 2282961). Particulars: HepG2 Sp1 cis-reporter transcription, actives raise or lower the signal. The method, boiled down:
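Endogenous Sp1 activity was gauged in human liver HepG2 cells bearing transfected reporter units under a cis-regulating promoter. After 24 h dosing, reporter mRNA was quantified by RT-PCR with capillary electrophoresis, and activity fitted bidirectionally versus DMSO.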

Test [5] is described as follows: ATG_SREBP_CIS: Attagene CIS-FACTORIAL HepG2 Assay for human Sterol Regulatory Element Binding (SREBP) (AID 2282962). Particulars: HepG2 Attagene cis-factorial SREBP reporter, mRNA; actives raise or lower the signal. The method, boiled down:
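In this cis-format assay, HepG2 liver cells express reporters controlled by promoter elements responsive to native transcription factors. Exposure lasts 24 h; reporter mRNA fluorescence from capillary electrophoresis gives the signal, fitted bidirectionally against DMSO.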

Test [6] has as its target Signal transducer and activator of transcription 3 (Homo sapiens) (UniProt P40763). The test can be described thus: ATG_STAT3_CIS: Attagene CIS-FACTORIAL HepG2 Assay for human Signal Transducer and Activator of Transcription 3 (STAT3) (AID 2282963). The note with it: HepG2, Attagene cis-factorial STAT3 reporter transcription; actives raise or lower the signal. The method, boiled down: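 Readout: fluorescent reporter mRNA fragments resolved by capillary electrophoresis. Setup: HepG2 transfected with MRTUs reporting endogenous transcription-factor activity, dosed 24 h. Gain or loss of signal fitted bidirectionally against DMSO control.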

A short description of test [7]: ATG_TA_CIS: Attagene CIS-FACTORIAL HepG2 Assay for human TA Basal Promoter (AID 2282964). The note with it: HepG2 Attagene CIS-factorial TA basal promoter reporter; actives raise or lower the signal. The method, boiled down: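 HepG2 cells transiently transfected with multiple reporter units under cis promoter elements, reporting endogenous transcription factor activity; this endpoint tracks the TA basal promoter as background control. Reporter mRNA after 24 h dosing measured by RT-PCR/capillary electrophoresis; bidirectional fits versus DMSO.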

Test [8] in a line: ATG_TCF_b_cat_CIS: Attagene CIS-FACTORIAL HepG2 Assay for human T-Cell-Factor with beta-catenin (TCF/b-cat) (AID 2282965). The note with it: HepG2 TCF/beta-catenin cis-reporter transcription, actives raise or lower the signal. The method, boiled down:
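HepG2 cells transiently transfected with cis-promoter-driven multiplexed reporter units; reporter mRNA measured 24 h after dosing by RT-PCR, FAM labelling, HpaI digestion and capillary electrophoresis. Bidirectional fitting relative to DMSO baseline.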

Test [9] in a line: ATG_TAL_CIS: Attagene CIS-FACTORIAL HepG2 Assay for human TAL Basal Promoter (AID 2282966).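 Note: background control endpoint measuring basal TAL promoter reporter mRNA not a specific factor.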 The note with it: HepG2 Attagene cis-factorial TAL promoter reporter; actives raise or lower the signal. The method, boiled down:
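Human hepatoma HepG2 cells, transfected with promoter-regulated reporter units, were treated 24 h. Reporter transcript levels, measured through RT-PCR and capillary electrophoresis, were fitted for gain or loss relative to DMSO.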

A short description of test [10]: ATG_VDRE_CIS: Attagene CIS-FACTORIAL HepG2 Assay for human Vitamin D Receptor Element (VDRE) (AID 2282968). The note with it: HepG2 VDRE cis-reporter transcription, actives raise or lower the signal. The method, boiled down: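 Transient MRTU transfection of HepG2, 24 h compound exposure. Readout: reporter transcripts via RT-PCR and capillary electrophoresis, fluorescence. Bidirectional fit vs DMSO.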

Test [11] addresses Transcriptional activator Myb (Homo sapiens) (UniProt P10242). Nature of the test: ATG_Myb_CIS: Attagene CIS-FACTORIAL HepG2 Assay for human Myeloblastosis (Myb) Proto-Oncogene Transcription Factor (AID 2282986). The note with it: HepG2 Attagene CIS-FACTORIAL Myb reporter transcription; actives raise or lower the signal. The method, boiled down: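 Steps: transfect HepG2 with cis-regulated reporter units; dose with chemical for 24 h; isolate RNA, reverse-transcribe, PCR-amplify and FAM-label reporter sequences; digest with HpaI; resolve by capillary electrophoresis. Activity fitted in both directions relative to DMSO.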

The target in test [12] is Nuclear respiratory factor 1 (Homo sapiens) (UniProt Q16656). Nature of the test: ATG_NRF1_CIS: Attagene CIS-FACTORIAL HepG2 Assay for human Nuclear Respiratory Factor 1 (NRF1) Orphan Gene (AID 2282987). Particulars: HepG2 NRF1 cis-element reporter, Attagene multiplex; actives raise or lower the signal. The method, boiled down:
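Fluorescence intensity of labelled reporter cDNA fragments, resolved by capillary electrophoresis, served as readout for NRF1 cis-element activity. Transiently transfected HepG2 cells were dosed for 24 hours; activity in either direction was fitted against DMSO negative control.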

The nature of test [13]: ATG_NFI_CIS: Attagene CIS-FACTORIAL HepG2 Assay for human Nuclear Factor I (NFI) (AID 2282989). Particulars: HepG2 cis-regulatory reporter, NFI response element transcription; actives raise or lower the signal. The method, boiled down: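 Endogenous TF activity in HepG2 cells transiently transfected with cis-element-driven multiplexed reporter units, read 24 h after dosing. Reporter mRNA quantified by RT-PCR, 6-FAM labelling, HpaI digestion and capillary electrophoresis; bidirectional fit versus DMSO.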

Test [14] deals with Myc proto-oncogene protein (Homo sapiens) (UniProt P01106). The test can be described thus: ATG_Myc_CIS: Attagene CIS-FACTORIAL HepG2 Assay for human Myelocytomatosis (Myc) Proto-Oncogene Transcription Factor (AID 2282990). Particulars: HepG2, Attagene cis-reporter transcription factor activity; actives raise or lower the signal. The method, boiled down:
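Transiently transfected HepG2 cells bearing cis-promoter reporter units for endogenous transcription factors; 24 h exposure. Reporter mRNA measured by RT-PCR, 6-FAM primer extension, HpaI cut and capillary electrophoresis; bidirectional fit relative to DMSO.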

Test [15] can be described thus: ATG_NRF2_ARE_CIS: Attagene CIS-FACTORIAL HepG2 Assay for human Nuclear Factor Erythroid 2 Related Factor 2 (NFR2) response to Antioxidant Response Elements (ARE) (AID 2282992). Particulars: HepG2 Attagene ARE/NRF2 reporter, transcription factor activity; actives raise or lower the signal. The method, boiled down: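 Using transiently transfected HepG2 cells exposed for 24 h, reporter mRNA levels were determined by RT-PCR with fluorescent primer extension and capillary electrophoresis, analysed for gain or loss of signal against DMSO.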

Test [16] is described as follows: ATG_Oct_MLP_CIS: Attagene CIS-FACTORIAL HepG2 Assay for human Octamer-Binding Transcription Factor (Oct) (AID 2282993). Particulars: HepG2 Attagene cis-factorial Oct reporter, mRNA; actives raise or lower the signal. The method, boiled down:
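HepG2 cells transiently transfected with cis-element-driven reporter transcription units (endogenous TF activity); 24 h compound exposure. Reporter mRNA quantified by RT-PCR, 6-FAM labelling, HpaI digestion and capillary electrophoresis; bidirectional fit versus DMSO baseline.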

Test [17] addresses Cellular tumor antigen p53 (Homo sapiens) (UniProt P04637). Nature of the test: ATG_p53_CIS: Attagene CIS-FACTORIAL HepG2 Assay for human p53 Transcription Factor (AID 2282994). The note with it: HepG2 p53 cis-element reporter, Attagene mRNA; actives raise or lower the signal. The method, boiled down: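 In HepG2 cells, reporter transcription units under cis-regulatory promoters were transiently introduced. Following 24 h treatment, RNA was processed to labelled, digested cDNA fragments read by capillary electrophoresis; fitting was bidirectional versus DMSO.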

Test [18] deals with Nuclear receptor subfamily 1 group I member 2 (Homo sapiens) (UniProt O75469). The test can be described thus: ATG_PXR_TRANS: Attagene TRANS-FACTORIAL HepG2 Assay for human Pregnane X Receptor (PXR) (AID 2283008; active = hit-call score of the fitted dose curve at least 0.9, where 1 is the maximum). The method, boiled down: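 Multiplexed TRANS reporter panel in HepG2; this component tracks PXR-Gal4-driven reporter mRNA after 24 h dosing, measured by RT-PCR with capillary electrophoresis fluorescence, fitted against DMSO.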

A short description of test [19]: ATG_XTT_Cytotoxicity: Cytotoxicity Assessment in the Attagene TRANS-FACTORIAL HepG2 Assay (AID 2283584; active = hit-call score of the fitted dose curve at least 0.9, where 1 is the maximum). The method, boiled down:
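24 h chemical exposure of reporter-transfected HepG2; XTT signal loss vs DMSO indicates cytotoxicity.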

In test [20] the target is Heat shock factor protein 1 (Homo sapiens) (UniProt Q00613). Nature of the test: ATG_HSE_CIS: Attagene CIS-FACTORIAL HepG2 Assay for human Heat Shock Transcription Factor 1 (HSE) (AID 2282953). Particulars: HepG2 HSE cis-reporter, Attagene RNA transcription; actives raise or lower the signal. The method, boiled down:
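HepG2 cells transfected with cis-promoter reporter units sensing endogenous transcription factor activity; reporter mRNA quantified 24 h post-dose by RT-PCR and capillary electrophoresis of 6-FAM-labelled products. Bidirectional fitting against DMSO.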

Inconclusive results are not listed. Active and inactive are the calls of the source. Rule for the calls, unless noted: active = hit-call score of the fitted dose curve at least 0.9, where 1 is the maximum; inactive = score below 0.9.

Sequence of Hepatocyte nuclear factor 3-beta (Homo sapiens) (Q9Y261 whole entry, looked up): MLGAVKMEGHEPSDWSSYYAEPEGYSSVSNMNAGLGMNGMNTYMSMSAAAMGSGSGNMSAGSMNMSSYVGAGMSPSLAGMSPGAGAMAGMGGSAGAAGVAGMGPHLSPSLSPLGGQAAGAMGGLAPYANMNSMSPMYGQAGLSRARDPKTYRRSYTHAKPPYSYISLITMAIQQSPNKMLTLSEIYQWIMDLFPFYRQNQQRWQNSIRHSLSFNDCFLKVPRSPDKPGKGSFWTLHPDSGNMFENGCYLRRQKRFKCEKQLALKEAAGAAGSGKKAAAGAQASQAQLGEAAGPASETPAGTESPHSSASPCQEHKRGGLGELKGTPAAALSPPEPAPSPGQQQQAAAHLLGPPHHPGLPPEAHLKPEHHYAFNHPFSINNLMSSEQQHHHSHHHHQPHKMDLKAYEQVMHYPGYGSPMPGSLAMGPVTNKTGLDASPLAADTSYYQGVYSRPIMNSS
Sequence of Cellular tumor antigen p53 (Homo sapiens) (P04637 whole entry, looked up, the tested form may be a part): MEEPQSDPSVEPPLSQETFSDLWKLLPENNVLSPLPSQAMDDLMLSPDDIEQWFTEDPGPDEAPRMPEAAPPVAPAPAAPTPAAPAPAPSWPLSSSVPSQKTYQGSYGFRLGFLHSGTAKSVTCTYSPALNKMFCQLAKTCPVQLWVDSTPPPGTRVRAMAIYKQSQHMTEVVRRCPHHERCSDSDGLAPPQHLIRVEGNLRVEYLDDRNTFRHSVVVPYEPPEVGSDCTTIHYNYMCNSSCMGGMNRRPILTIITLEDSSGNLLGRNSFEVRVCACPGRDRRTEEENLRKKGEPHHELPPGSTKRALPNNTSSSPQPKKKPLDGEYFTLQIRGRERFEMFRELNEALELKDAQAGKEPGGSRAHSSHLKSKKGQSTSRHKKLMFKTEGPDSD
Sequence of Myc proto-oncogene protein (Homo sapiens) (P01106 whole entry, looked up): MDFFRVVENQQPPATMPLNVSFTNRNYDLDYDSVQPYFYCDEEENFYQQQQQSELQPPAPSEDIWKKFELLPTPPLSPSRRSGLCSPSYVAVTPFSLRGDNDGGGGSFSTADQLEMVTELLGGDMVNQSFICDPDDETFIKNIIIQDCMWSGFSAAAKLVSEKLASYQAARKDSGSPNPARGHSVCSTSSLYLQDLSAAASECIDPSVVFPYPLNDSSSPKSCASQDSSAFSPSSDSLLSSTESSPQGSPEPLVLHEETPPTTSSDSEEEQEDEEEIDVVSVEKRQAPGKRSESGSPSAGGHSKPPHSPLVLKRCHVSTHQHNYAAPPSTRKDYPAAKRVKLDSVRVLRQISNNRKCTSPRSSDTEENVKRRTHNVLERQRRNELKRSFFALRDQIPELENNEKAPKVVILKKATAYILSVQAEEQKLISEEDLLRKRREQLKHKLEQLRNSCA
Sequence of Nuclear receptor subfamily 1 group I member 2 (Homo sapiens) (O75469 whole entry, looked up, the tested form may be a part): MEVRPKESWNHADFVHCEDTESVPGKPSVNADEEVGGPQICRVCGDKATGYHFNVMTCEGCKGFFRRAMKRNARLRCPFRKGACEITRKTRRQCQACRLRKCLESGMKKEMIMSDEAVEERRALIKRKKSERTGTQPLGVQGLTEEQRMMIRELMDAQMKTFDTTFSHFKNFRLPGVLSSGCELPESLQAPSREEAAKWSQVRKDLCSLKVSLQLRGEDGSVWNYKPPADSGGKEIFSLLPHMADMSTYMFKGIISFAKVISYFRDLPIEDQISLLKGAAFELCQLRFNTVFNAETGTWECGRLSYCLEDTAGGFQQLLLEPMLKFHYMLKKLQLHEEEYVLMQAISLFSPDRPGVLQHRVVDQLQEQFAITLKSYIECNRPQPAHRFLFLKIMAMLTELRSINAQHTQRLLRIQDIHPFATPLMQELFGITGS
Sequence of Transcription factor Sp1 (Homo sapiens) (P08047 whole entry, looked up): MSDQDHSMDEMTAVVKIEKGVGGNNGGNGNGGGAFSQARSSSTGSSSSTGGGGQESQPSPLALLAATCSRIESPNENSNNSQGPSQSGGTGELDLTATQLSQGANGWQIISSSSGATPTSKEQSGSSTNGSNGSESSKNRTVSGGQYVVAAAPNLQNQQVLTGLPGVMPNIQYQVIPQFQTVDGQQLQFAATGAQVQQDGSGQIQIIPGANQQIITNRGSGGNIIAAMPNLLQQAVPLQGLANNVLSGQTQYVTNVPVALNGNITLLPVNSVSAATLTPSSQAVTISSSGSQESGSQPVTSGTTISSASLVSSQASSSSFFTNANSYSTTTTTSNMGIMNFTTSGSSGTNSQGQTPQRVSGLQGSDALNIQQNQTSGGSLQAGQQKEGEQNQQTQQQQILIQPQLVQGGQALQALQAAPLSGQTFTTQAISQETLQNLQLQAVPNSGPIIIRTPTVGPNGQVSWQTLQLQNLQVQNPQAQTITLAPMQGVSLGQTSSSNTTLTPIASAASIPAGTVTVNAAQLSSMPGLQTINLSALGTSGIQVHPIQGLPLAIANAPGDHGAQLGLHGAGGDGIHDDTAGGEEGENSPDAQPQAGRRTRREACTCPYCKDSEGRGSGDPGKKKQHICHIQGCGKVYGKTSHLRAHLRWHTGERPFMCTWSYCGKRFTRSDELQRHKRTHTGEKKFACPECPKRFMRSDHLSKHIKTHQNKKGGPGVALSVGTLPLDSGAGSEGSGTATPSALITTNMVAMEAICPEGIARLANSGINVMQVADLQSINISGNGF
Sequence of Transcriptional activator Myb (Homo sapiens) (P10242 whole entry, looked up): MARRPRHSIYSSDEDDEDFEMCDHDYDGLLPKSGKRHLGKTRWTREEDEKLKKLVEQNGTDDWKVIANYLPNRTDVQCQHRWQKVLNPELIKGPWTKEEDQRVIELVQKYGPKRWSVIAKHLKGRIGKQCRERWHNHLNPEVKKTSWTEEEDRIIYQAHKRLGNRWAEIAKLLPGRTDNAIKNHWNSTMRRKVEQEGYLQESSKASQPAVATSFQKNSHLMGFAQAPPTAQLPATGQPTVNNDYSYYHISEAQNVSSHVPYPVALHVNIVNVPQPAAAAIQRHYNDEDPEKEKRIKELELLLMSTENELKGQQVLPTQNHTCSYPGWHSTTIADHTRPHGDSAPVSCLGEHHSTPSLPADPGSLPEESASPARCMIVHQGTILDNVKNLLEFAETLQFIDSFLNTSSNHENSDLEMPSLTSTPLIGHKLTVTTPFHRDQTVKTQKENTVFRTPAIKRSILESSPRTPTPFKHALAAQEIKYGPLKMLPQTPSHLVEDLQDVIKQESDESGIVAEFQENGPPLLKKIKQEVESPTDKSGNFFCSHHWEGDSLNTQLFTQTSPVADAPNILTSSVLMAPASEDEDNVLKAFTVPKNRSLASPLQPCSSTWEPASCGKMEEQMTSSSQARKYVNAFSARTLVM
Sequence of Signal transducer and activator of transcription 3 (Homo sapiens) (P40763 whole entry, looked up, the tested form may be a part): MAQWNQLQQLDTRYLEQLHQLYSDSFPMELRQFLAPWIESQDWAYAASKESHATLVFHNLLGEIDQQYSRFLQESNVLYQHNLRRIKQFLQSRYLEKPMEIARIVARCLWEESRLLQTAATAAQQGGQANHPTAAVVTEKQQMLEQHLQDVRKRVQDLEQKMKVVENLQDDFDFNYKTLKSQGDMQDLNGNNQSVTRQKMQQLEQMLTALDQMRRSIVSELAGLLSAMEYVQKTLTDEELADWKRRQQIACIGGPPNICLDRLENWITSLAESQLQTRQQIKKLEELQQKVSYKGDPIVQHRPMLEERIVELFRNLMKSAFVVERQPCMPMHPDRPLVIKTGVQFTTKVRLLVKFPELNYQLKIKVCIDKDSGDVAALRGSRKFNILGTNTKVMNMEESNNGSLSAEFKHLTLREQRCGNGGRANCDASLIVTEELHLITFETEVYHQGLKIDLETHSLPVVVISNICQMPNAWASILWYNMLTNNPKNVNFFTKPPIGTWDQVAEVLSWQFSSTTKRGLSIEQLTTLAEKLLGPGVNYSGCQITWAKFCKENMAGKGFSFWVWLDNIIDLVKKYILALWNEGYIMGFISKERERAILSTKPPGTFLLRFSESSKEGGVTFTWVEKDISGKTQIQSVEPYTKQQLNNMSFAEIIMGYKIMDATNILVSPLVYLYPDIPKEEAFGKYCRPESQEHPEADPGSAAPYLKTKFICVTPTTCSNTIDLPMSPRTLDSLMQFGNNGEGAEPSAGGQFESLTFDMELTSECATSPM
Sequence of Heat shock factor protein 1 (Homo sapiens) (Q00613 whole entry, looked up): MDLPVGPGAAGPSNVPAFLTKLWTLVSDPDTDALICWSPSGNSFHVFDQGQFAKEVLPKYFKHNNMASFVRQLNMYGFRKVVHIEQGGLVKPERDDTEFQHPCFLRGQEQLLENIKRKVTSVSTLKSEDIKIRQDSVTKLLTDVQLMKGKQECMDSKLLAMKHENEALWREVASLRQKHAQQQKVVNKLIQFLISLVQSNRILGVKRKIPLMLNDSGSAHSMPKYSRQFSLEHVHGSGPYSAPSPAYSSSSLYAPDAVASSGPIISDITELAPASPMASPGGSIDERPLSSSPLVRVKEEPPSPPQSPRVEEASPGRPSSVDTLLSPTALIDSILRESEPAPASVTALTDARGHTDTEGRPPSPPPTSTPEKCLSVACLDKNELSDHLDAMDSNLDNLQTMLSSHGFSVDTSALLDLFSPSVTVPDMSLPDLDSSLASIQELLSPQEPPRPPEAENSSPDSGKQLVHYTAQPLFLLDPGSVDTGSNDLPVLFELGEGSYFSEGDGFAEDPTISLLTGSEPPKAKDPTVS
Sequence of Nuclear respiratory factor 1 (Homo sapiens) (Q16656 whole entry, looked up, the tested form may be a part): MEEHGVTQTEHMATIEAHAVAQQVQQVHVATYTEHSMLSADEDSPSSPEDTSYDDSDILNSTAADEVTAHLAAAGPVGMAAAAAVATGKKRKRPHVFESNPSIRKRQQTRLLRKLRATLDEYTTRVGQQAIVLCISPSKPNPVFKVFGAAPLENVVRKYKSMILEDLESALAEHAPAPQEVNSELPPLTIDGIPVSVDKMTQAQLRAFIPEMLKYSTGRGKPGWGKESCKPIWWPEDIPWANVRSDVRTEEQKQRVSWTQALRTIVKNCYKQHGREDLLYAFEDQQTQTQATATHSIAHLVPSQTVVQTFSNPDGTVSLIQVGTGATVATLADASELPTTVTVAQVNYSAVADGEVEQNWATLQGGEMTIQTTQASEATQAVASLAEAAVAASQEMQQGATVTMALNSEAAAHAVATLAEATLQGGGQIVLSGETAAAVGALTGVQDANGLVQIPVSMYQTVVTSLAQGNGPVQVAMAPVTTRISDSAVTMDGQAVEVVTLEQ

In the case of `CCCCCCC(O)CCCCCCCCCCC(=O)OC` (configuration not stated), the molecule was called inactive in [1], in test [3], in [4], in test [5], in [6] and in [7]. Besides, the molecule was classed as inactive in test [8], in [9], in test [10], in test [11], in test [12] and in [13]. The call in [14], in test [15], in test [16], in [17], in test [18] and in [19] was inactive. Further, in [2], the AC50 (in general, the midpoint of the concentration-response curve, whichever way the signal moves) was 21.8 µM (active).

For `OCCOCCOCCOCCOCCO`, the molecule was classed as inactive in test [1], in [20], in test [2], in test [3], in [4] and in test [5]. The molecule was called inactive in test [6], in test [7], in test [8], in [9], in test [10] and in test [11]. The call in test [12], in [13], in test [14], in test [15], in test [16] and in test [17] was inactive. For the same molecule, the result in [19] was inactive.

Turning to `O=C(CC(C(=O)OC1CCCCC1)S(=O)(=O)O)OC1CCCCC1` (configuration not stated), the outcome in [1], in test [20], in [2], in test [3], in test [4] and in [5] was inactive. For the same molecule, the molecule was called inactive in test [6], in test [7], in test [8], in test [9], in test [11] and in test [12]. The outcome in [13], in [14], in [15], in [16], in [17] and in test [18] was inactive. For the same molecule, in test [19], the outcome was inactive.

Turning to `COC(=O)/C=C\C(=O)OC`, the result in test [1], in [20], in test [2], in [4], in [5] and in test [6] was inactive. The molecule was called inactive in [7], in test [8], in [11], in test [12], in test [13] and in test [14]. The result in test [16], in test [17], in test [18] and in [19] was inactive. Moreover, the AC50 in [3] was 100 µM (active); in [9], 100 µM (active); in test [10], 49.6 µM (active); in test [15], 10.5 µM (active).
